Test results from PubChem BioAssay AID624117 (National Center for Advancing Translational Sciences (NCATS), 2012).
Results filed as inconclusive are left out. Calls follow the shape of the dose curve; as a rule, active = well fitted curve in the direction sought with a large enough effect; inconclusive = small, poorly fitted or top-dose-only effect, or another doubt; inactive = no such curve, though single readings can be large or run the other way.

Experiment: qHTS Assay for Rab9 Promoter Activators: Hit Validation Using Renilla Luciferase Read-Out; also: % of control where 0% means no effect
Conditions: Huh7 NPC1 promoter Renilla luciferase reporter, 24 h; series mostly up to 76.9 µM; activation (negative = inhibition): at the top concentration
Description: Niemann Pick Type C (NPC) is a rare neurodegenerative lipidosis that is characterized by lipid storage in the endosomal/lysosomal system. Treatment modalities for this devastating disease are currently non-existent due to the severe obstacles associated with accessing the central nervous system with proteins or genes. The majority of mutations causing NPC disease are missense mutations that are distributed throughout the length of the NPC1 protein, with the most prevalent being the I1061T allele. Although NPC1 mutant proteins may be functional, they are typically trapped in the ER due to misfolding. […] We have developed and optimized a cell based renilla luciferase reporter assay in 1536 well format for the identification of up-regulators of the mutant NPC1 promoter. This assay presents data on the validation of hits from the primary screen, which used a firefly luciferase read-out. NIH Chemical Genomics Center [NCGC] NIH Molecular Libraries Probe Production centers Network [MLPCN] MLPCN Grant: MH089375 Assay Submitter (PI): Yiannis A. Ioannou
Huh7 cells stably expressing NPC promoter-luciferase will be seeded at 1,500 cells/well in 5 uL in 1,536-well white opaque plates with 23 nL/well of compound in DMSO solution. The assay plates will be incubated at 37 deg C for 24 hours, after which 3 uL/well BriteLite plus luciferase detection reagent mixture (Perkin Elmer) will be added. Luminescence signal will be measured in a ViewLux plate reader (Perkin Elmer) after a 10 minute incubation at the room temperature.

Activation (negative = inhibition), inactive:
CCN(CC)S(=O)(=O)c1ccc(NCc2ccccn2)nc1 -1.71%
CCOc1cc(C(=O)N=c2sccn2C)ccc1OC(F)F 4.68%
COc1ccc(-c2cc(C(=O)Nc3ccccc3F)on2)cc1 1.74%
CCCCc1cc(=O)oc2cc(OCC(=O)N3CCOCC3)ccc12 -1.07%
O=S(=O)(c1cccs1)N1CCN(c2ncccn2)CC1 -5.33%
O=C(CCCOc1ccc(Cl)cc1)N1CCCCC1 -3.94%
COc1ccc(-c2csc(Nc3ncccn3)n2)cc1C -0.405%
O=C(CSc1nnc(-c2ccc([N+](=O)[O-])cc2)o1)Nc1ccccn1 -4.19%
Cc1ccc(C(=O)c2cncc(Br)c2)cc1 7.59%
O=C(CCS(=O)(=O)c1ccccc1)Nc1ccc(-c2nc3ccccc3s2)cc1 1.79%
O=C(C[N+]1(CC#Cc2ccccc2)CCCCC1)c1ccccc1 5.82%
CCOC(=O)CSc1nc2cc(C)ccc2cc1C#N -50.3%
Nc1nc(SCCO)[nH]c(=O)c1NC(=O)c1ccco1 10.2%
C=CCc1ccc(OCCOCCNCCOC)c(OC)c1 17.9%
COCc1cc(C)nc(N/N=C/c2ccc(-c3ccc(Cl)cc3[N+](=O)[O-])o2)c1C#N -12.3%
NC(=O)C1(NC(=O)[C@@H]2CC3(CC(c4cccc(NC(=O)[C@@H]5CCC(=O)N5)c4)=NO3)CN2C(=O)c2ccccc2)CC1 (stereo not given in full) 4.72%
O=C(CSc1nnc(-c2csc3c2CCCC3)o1)Nc1ccccc1 -21%
COc1ccc(C)cc1N(C(=O)CNC(=O)c1ccco1)C(C(=O)NC1CCCC1)c1cccnc1 (stereo not given) 21.9%
CCOC(=O)c1ccc(NC(=O)Oc2cc(C)c(Cl)cc2C(C)C)cc1 -2.91%
COc1ccccc1N(C(=O)c1snc(C(N)=O)c1N)C(C(=O)NC1CCCCC1)c1cccc(OC)c1OC (stereo not given) -0.496%
Cc1nc(SCC(=O)NC(=O)NC(C)(C)C)nc(C)c1C 0.143%
CCOC(=O)c1csc(COc2ccc(OC)cc2)n1 -4.37%
COCCNC(=O)C1CCC(CNS(=O)(=O)c2ccc(F)cc2)CC1 (stereo not given) -8.21%
N#C/C(=N\Nc1ccc(Cl)cc1)C(=N)N1CCCCC1 -5.18%
Cc1ccc(N(O)C(=O)NCCCCNC(=O)N(O)c2ccc(C)cc2)cc1 1.58%
CCOc1cc(C2C(C#N)=C(N)Oc3n[nH]c(C)c32)ccc1OCCN1CCOCC1 (stereo not given) 13.1%
CCCCCCC(=O)Nc1ccc(C(=O)N/N=C/c2cccnc2)cc1 2.29%
CC1CCc2sc(C(=O)NNC(=S)NC3CC3)cc2C1 (stereo not given) -43.9%
O=C(NNC(=O)C1COc2ccccc2O1)c1ccccc1O (stereo not given) -1.57%
O=C(NCCSCc1c(F)cccc1Cl)c1ccc(CN2CCOCC2)cc1 -51.8%
CC(=O)c1cccc(NC(=O)N2CCOCC2)c1 -0.773%
COc1cccc(C2Nc3ccccc3NC3=C2C(=O)CC(C)(C)C3)c1 (stereo not given) -1.62%
COCCSc1ncnc2c1oc1nc3c(cc12)COC(C)(C)C3 -6.48%
CCCc1cc(C(=O)Nc2ccccc2SC)no1 24.4%
O=C(CCN1C(=O)c2ccccc2C1=O)Nc1ccc(-c2nc3ccccc3s2)cc1 -11.4%
Cc1ccccc1NC(=O)CSc1ccc(-c2cccnc2)nn1 -0.363%
Cc1ccc2c(c1)sc1nc(=O)n(-c3ccccc3)c(=O)n12 -17.1%
COc1ccc(S(=O)(=O)NC(C(=O)NCCc2ccccn2)C(C)C)cc1 (stereo not given) -1.28%
COC(=O)c1sccc1NC(=S)OC -7.79%
O=C(CCNC(=O)c1ccc(Br)o1)NCc1ccc(Cl)cc1 -2.1%
